From paper PMC5700166

Columns and labels:
Test in all cases: protein-binding microarray (PBM); PBM: ~300 nM protein, 6 mM HEPES pH 7.8, 80 mM KCl, 0.5 mM EDTA, 0.5 mM EGTA, 6% glycerol, 35 ng/ul poly-dIdC, 1% milk, 1 h, room temperature; Ap Aiptasia and Nv Nematostella (sea anemones) / Co Capsaspora / Aq Amphimedon (sponge) / Dm Drosophila / Hu human; RHD is the Rel homology domain; high values mean tight binding
Settings in all cases: dsDNA, one strand shown
GST-Ap-NF-kB RHD = target: T1, GST-Ap-NF-kB RHD (Exaiptasia pallida (Aiptasia), UniProt A0A913YAJ5 2-422)
T1 sequence: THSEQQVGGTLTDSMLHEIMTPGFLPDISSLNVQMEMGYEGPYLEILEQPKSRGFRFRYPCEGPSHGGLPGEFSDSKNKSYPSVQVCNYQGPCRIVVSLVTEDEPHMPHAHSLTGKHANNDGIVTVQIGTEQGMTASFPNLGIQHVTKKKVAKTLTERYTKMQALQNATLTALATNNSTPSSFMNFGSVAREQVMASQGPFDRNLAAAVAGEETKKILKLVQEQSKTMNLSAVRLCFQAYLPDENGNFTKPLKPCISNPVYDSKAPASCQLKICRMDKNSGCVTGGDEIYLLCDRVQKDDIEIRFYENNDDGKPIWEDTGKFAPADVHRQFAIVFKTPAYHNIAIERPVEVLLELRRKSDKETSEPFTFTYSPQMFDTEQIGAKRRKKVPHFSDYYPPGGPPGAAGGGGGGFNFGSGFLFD

[1] = target: T2, GST-Nv-NF-kB (Cys allele) (Nematostella vectensis, UniProt E5G601 2-411)
T2 sequence: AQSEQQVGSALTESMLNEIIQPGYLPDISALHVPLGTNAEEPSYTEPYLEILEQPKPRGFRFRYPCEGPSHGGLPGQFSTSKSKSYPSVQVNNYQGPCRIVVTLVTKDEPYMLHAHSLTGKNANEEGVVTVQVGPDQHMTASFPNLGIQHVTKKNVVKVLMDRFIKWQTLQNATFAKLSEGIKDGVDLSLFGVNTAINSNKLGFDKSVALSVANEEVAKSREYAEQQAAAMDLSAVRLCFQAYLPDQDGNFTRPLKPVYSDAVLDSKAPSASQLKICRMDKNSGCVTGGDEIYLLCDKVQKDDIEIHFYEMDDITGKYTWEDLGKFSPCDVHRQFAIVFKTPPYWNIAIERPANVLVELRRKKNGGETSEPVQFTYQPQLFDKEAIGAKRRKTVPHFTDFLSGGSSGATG

GST-Co-NF-kB = target: T3, GST-Co-NF-kB (Capsaspora owczarzaki, UniProt F1ARL5 200-546)
T3 sequence: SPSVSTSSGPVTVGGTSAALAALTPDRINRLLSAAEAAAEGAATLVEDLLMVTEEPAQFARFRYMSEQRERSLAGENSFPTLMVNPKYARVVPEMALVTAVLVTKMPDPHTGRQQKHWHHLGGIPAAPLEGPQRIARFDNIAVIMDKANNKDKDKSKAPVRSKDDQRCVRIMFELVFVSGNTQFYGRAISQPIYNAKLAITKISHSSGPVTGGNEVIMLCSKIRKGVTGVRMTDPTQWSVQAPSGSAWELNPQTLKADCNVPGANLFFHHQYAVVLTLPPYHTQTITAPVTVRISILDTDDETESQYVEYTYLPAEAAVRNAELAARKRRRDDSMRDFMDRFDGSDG

GST-Aq-NF-kB = target: T4, GST-Aq-NF-kB (Amphimedon queenslandica, UniProt A9Y5G7 2-389)
T4 sequence: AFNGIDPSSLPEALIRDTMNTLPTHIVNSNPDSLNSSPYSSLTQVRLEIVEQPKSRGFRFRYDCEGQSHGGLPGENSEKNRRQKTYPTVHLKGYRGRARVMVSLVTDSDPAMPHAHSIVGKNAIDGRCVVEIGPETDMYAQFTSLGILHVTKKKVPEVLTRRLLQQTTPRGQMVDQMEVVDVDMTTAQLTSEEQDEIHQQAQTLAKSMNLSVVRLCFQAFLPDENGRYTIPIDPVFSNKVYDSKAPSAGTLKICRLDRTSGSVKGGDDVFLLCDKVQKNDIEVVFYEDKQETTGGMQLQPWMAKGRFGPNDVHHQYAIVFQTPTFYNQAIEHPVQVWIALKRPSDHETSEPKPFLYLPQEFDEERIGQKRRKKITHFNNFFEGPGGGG

GST-Dm-Relish = target: T5, GST-Dm-Relish (Drosophila melanogaster, UniProt Q94527 99-473)
T5 sequence: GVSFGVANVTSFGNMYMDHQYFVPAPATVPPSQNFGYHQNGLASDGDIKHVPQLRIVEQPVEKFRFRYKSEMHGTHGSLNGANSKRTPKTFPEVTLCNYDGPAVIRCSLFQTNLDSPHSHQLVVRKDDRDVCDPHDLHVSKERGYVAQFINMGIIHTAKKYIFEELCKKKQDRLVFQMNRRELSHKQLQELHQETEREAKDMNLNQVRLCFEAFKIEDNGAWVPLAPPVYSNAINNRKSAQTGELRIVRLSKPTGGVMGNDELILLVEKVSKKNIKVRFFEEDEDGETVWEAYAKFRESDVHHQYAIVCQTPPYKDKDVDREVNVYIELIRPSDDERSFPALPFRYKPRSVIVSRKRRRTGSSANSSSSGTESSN

| Sequence | binding signal (GST-Ap-NF-kB RHD) [z-score] | binding signal [1] [z-score] | binding signal (GST-Co-NF-kB) [z-score] | binding signal (GST-Aq-NF-kB) [z-score] | binding signal (GST-Dm-Relish) [z-score] |
| --- | --- | --- | --- | --- | --- |
| CCGATTAACATCACCTCTTTCCCTGATGTTAATCGGGTCTTGATTCGCTTGACGCTGCTG | 2.58 | 2.64 | 3.61 | 2.52 |  |
| CCGATTAACATCACCGCTTCCCTTGATGTTAATCGGGTCTTGATTCGCTTGACGCTGCTG | 1.62 | 1.86 | 1.46 | 2 |  |
| CCGATTAACATCAGTACGGGAAATGATGTTAATCGGGTCTTGATTCGCTTGACGCTGCTG | 1.79 | 3.11 | 2.65 | 2.81 |  |
| CCGATTAACATCAGGGGAGTGTATGATGTTAATCGGGTCTTGATTCGCTTGACGCTGCTG | 3.6 | 3.38 | 3.2 | 2.89 |  |
| CCGATTAACATCATACAAGGGAGTGATGTTAATCGGGTCTTGATTCGCTTGACGCTGCTG | 1.02 | 1.41 | 1.46 | 2.84 |  |
| CCGATTAACATCAGGGACGGAAATGATGTTAATCGGGTCTTGATTCGCTTGACGCTGCTG | 2.7 | 3.44 | 2.07 | 2.84 |  |
| CCGATTAACATCAGGAGTTACCCTGATGTTAATCGGGTCTTGATTCGCTTGACGCTGCTG | 2.75 | 3.81 | 2.23 | 6.71 | 5.11 |
| CCGATTAACATCAATTTTTCCCATGATGTTAATCGGGTCTTGATTCGCTTGACGCTGCTG | 2.62 | 4.2 | 5.21 | 3.27 | 1.64 |
| CCGATTAACATCAGATTTCTCCCTGATGTTAATCGGGTCTTGATTCGCTTGACGCTGCTG | 1.96 | 3.11 | 2.92 | 3.18 |  |
| CCGATTAACATCAAATTTTCCCATGATGTTAATCGGGTCTTGATTCGCTTGACGCTGCTG | 3.65 | 5.18 | 5.19 | 4.45 | 1.94 |
| CCGATTAACATCAAAAACTACCCTGATGTTAATCGGGTCTTGATTCGCTTGACGCTGCTG | 4.12 | 3.21 | 3.13 | 4.72 | 5.43 |
| CCGATTAACATCAGGGGGTGAAATGATGTTAATCGGGTCTTGATTCGCTTGACGCTGCTG | 3.26 | 3.42 | 6.99 | 3.93 | 3.46 |
| CCGATTAACATCAACACCCCCCCTGATGTTAATCGGGTCTTGATTCGCTTGACGCTGCTG | 5.32 | 4.06 | 5.33 | 4.43 | 5.81 |
| CCGATTAACATCAGGGGTTTTGATGATGTTAATCGGGTCTTGATTCGCTTGACGCTGCTG | 3.81 | 3.46 | 1.34 | 3.25 | 5.6 |
| CCGATTAACATCACGGGAATGCCTGATGTTAATCGGGTCTTGATTCGCTTGACGCTGCTG | 1.93 | 2.46 | 1.56 | 3.8 | 3.11 |
